In the supplement of paper PMC11732987, “Enantioselective OTUD7B fragment discovery through chemoproteomics screening and high-throughput optimisation” (Communications Chemistry, 2025):

Assays:
Test in all cases: log2 ratio of Biotin-Ahx-Ub-VS probe labelling (fragment/DMSO); higher = less target engagement (more negative = stronger competition), active = hit call of the paper (q ≤ 0.05, log2 ratio ≤ -1)
Conditions in all cases: compound concentration: 200 uM; treatment time: 3 h
[1] = target: T1, USP42 (UniProt Q9H9J4)
T1 sequence (whole entry): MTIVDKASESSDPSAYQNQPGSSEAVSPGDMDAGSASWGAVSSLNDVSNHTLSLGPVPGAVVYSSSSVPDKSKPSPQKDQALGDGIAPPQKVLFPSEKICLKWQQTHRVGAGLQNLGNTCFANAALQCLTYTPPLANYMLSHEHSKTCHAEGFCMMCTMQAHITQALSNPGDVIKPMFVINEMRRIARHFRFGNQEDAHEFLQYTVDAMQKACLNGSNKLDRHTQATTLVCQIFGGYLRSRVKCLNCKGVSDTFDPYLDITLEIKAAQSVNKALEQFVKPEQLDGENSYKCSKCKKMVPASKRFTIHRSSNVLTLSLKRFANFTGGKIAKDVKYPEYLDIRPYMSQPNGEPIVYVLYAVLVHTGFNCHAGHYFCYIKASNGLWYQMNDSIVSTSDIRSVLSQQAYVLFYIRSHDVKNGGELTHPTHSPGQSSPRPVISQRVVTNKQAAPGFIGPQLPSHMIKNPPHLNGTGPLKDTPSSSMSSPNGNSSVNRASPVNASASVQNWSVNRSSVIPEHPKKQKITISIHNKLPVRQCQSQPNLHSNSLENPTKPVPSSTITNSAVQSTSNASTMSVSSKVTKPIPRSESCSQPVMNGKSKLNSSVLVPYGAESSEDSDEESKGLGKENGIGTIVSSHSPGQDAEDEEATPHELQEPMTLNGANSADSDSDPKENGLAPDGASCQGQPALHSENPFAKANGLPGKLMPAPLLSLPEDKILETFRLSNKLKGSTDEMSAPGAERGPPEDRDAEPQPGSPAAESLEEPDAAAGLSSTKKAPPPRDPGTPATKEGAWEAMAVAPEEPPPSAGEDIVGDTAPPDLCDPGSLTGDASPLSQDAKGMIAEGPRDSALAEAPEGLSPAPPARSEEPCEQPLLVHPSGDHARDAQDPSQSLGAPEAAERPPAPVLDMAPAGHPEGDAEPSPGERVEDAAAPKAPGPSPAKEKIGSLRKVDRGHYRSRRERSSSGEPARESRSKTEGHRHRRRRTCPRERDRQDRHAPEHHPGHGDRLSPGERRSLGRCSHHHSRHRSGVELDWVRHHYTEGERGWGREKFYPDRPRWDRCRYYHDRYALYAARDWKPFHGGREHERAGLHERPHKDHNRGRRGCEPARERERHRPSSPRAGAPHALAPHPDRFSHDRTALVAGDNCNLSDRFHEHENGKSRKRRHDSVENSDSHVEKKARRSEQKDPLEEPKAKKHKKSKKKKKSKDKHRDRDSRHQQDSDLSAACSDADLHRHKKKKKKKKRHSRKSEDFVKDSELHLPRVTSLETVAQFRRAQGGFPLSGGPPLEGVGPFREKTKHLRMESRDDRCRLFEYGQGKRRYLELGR
In short: (§1)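 Global-median-normalised Spectronaut label-free quantities were compared by unpaired t-test, and values are average log2 ratios of fragment over vehicle. Only proteins with ≥2 unique peptides were used. HEK293T lysate (495 µg per sample) was treated in triplicate with fragment at 200 µM or vehicle for 3 h and then with Biotin-Ahx-Ub-VS at 0.5 µM final for 1 h. Labelled DUBs were then NeutrAvidin-enriched, digested with LysC and trypsin, and run by diaPASEF LC-MS/MS.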

[2] = target: USP46 (UniProt P62068)
In short: as §1

[3] = target: T2, USP47 (UniProt Q96K76)
T2 sequence (whole entry): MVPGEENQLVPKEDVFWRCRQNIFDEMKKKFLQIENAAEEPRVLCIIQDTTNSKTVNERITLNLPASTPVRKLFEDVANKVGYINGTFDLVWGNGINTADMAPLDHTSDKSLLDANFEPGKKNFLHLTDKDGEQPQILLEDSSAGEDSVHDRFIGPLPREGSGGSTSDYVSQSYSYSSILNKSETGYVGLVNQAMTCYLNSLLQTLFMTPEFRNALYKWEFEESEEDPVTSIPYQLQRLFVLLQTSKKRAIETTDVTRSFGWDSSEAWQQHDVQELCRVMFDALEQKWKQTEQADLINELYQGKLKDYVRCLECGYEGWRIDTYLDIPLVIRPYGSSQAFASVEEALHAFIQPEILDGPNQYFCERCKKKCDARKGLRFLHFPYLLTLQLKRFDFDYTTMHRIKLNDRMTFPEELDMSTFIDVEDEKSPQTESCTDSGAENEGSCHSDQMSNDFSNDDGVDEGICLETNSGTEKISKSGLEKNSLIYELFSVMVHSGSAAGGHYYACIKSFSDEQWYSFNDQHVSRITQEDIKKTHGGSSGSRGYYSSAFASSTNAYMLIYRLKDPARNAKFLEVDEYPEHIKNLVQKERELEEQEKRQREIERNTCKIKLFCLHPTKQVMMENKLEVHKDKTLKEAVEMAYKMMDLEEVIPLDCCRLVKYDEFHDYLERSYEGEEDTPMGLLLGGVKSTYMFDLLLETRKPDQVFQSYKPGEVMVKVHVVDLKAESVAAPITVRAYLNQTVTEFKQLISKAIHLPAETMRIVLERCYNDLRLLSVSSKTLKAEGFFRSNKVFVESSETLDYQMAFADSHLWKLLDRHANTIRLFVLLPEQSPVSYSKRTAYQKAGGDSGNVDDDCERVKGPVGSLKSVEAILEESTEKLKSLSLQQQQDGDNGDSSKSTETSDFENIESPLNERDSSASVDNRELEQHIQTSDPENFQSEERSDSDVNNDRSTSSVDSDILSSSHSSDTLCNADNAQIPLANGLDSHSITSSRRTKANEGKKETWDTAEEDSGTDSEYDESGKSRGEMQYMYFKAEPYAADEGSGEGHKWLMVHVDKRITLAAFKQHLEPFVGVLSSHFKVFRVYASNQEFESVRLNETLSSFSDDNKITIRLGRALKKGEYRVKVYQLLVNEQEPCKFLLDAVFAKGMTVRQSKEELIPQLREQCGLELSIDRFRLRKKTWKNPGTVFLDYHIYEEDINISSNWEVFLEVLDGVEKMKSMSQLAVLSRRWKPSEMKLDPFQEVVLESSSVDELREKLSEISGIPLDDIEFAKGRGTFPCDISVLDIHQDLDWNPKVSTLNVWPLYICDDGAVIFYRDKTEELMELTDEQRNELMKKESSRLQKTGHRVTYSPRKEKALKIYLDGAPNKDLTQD
In short: as §1

[4] = target: T3, USP48 (UniProt Q86UV5)
T3 sequence (whole entry): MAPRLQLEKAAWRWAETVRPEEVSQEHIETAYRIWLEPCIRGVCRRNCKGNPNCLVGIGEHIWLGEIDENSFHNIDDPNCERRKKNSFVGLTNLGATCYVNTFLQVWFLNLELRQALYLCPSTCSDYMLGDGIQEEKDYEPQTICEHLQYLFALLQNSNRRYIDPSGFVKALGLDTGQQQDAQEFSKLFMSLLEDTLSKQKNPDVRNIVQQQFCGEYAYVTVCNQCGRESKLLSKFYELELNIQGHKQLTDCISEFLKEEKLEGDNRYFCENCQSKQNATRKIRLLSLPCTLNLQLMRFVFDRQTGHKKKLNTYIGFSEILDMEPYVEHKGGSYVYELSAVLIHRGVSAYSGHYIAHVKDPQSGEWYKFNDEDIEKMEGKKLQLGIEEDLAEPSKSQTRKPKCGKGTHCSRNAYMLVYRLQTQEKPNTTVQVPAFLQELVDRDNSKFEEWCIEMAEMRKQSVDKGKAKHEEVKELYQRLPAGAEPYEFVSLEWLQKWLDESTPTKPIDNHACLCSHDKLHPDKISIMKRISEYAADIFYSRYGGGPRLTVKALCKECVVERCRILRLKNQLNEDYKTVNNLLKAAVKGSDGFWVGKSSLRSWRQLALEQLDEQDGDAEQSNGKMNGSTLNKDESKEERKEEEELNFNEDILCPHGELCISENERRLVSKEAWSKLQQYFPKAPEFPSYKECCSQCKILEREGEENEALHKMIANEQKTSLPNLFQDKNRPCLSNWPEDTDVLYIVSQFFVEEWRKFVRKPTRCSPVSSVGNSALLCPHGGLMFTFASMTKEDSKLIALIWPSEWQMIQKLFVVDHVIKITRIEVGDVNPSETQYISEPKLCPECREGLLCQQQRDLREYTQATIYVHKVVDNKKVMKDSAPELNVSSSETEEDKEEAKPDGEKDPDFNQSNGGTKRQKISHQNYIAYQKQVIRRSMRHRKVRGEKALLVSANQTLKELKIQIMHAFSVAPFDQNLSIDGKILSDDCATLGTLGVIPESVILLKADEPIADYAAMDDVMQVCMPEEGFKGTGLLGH
In short: as §1

[5] = target: T4, USP5 (UniProt P45974)
T4 sequence (whole entry): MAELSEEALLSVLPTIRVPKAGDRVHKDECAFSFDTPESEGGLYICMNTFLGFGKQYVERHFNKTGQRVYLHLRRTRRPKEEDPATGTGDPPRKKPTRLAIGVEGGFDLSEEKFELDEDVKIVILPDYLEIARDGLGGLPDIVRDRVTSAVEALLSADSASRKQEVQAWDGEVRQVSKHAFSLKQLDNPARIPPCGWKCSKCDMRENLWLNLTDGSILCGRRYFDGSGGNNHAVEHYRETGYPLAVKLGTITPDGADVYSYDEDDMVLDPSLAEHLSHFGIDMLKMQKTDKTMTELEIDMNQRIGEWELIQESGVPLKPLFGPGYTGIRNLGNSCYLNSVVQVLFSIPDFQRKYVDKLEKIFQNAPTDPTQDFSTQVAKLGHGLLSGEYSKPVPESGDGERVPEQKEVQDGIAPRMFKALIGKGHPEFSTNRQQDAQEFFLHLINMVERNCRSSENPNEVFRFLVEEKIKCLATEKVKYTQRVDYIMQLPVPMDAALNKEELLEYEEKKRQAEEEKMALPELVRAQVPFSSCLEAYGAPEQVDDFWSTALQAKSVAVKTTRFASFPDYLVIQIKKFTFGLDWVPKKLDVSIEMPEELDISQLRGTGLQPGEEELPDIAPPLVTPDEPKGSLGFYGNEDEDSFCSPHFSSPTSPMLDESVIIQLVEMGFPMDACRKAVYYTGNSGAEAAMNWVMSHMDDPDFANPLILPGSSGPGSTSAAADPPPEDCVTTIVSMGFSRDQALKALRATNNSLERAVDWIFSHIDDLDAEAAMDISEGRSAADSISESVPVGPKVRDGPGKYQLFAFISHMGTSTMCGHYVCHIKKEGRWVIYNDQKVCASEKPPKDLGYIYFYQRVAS
In short: as §1

[6] = target: USP54 (UniProt Q70EL1)
In short: as §1

[7] = target: USP7 (UniProt Q93009)
In short: as §1

[8] = target: T5, USP8 (UniProt P40818)
T5 sequence (whole entry): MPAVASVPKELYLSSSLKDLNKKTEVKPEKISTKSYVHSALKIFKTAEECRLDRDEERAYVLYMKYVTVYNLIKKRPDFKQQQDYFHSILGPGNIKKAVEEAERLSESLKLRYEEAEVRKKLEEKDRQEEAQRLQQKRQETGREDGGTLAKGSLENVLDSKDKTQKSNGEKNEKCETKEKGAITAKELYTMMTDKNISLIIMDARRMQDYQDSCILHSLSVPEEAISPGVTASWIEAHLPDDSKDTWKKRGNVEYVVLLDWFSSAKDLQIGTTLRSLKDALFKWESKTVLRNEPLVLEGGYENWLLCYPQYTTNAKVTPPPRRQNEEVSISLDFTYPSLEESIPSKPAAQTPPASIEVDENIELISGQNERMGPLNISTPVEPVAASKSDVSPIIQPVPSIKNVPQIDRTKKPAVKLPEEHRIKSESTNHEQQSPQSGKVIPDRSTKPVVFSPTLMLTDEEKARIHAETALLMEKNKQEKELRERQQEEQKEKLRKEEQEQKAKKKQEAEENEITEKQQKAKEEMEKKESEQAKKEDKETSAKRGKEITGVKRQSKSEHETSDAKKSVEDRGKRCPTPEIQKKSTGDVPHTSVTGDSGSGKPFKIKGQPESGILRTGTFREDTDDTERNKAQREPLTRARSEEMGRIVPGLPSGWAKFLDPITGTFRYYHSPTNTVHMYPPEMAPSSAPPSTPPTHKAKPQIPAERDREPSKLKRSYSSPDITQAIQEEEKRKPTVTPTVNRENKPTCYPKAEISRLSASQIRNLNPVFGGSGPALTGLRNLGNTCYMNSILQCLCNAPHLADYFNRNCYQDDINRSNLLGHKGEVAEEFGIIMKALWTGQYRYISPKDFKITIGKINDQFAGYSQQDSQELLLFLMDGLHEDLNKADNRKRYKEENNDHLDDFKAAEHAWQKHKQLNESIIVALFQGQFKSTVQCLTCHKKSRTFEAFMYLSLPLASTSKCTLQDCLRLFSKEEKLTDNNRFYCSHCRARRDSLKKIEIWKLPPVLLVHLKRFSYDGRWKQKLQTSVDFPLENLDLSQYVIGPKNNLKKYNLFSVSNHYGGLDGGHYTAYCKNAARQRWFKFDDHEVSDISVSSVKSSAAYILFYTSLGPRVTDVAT
In short: as §1

[9] = target: USP9X (UniProt Q93008)
In short: as §1

[10] = target: UniProt O00487
In short: as §1

Measured: log2 ratio of Biotin-Ahx-Ub-VS probe labelling

Chain of USP46 (P62068 whole entry): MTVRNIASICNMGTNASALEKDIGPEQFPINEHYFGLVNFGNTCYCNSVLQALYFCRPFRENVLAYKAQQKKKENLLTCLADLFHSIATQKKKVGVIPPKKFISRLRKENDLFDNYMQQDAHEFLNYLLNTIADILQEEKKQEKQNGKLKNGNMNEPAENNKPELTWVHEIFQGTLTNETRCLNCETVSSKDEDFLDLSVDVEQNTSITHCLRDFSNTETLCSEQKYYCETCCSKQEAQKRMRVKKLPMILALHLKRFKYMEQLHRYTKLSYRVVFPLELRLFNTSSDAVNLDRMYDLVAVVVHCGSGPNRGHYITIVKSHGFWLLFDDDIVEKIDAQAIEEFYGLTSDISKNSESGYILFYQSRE
Chain of USP9X (Q93008 whole entry): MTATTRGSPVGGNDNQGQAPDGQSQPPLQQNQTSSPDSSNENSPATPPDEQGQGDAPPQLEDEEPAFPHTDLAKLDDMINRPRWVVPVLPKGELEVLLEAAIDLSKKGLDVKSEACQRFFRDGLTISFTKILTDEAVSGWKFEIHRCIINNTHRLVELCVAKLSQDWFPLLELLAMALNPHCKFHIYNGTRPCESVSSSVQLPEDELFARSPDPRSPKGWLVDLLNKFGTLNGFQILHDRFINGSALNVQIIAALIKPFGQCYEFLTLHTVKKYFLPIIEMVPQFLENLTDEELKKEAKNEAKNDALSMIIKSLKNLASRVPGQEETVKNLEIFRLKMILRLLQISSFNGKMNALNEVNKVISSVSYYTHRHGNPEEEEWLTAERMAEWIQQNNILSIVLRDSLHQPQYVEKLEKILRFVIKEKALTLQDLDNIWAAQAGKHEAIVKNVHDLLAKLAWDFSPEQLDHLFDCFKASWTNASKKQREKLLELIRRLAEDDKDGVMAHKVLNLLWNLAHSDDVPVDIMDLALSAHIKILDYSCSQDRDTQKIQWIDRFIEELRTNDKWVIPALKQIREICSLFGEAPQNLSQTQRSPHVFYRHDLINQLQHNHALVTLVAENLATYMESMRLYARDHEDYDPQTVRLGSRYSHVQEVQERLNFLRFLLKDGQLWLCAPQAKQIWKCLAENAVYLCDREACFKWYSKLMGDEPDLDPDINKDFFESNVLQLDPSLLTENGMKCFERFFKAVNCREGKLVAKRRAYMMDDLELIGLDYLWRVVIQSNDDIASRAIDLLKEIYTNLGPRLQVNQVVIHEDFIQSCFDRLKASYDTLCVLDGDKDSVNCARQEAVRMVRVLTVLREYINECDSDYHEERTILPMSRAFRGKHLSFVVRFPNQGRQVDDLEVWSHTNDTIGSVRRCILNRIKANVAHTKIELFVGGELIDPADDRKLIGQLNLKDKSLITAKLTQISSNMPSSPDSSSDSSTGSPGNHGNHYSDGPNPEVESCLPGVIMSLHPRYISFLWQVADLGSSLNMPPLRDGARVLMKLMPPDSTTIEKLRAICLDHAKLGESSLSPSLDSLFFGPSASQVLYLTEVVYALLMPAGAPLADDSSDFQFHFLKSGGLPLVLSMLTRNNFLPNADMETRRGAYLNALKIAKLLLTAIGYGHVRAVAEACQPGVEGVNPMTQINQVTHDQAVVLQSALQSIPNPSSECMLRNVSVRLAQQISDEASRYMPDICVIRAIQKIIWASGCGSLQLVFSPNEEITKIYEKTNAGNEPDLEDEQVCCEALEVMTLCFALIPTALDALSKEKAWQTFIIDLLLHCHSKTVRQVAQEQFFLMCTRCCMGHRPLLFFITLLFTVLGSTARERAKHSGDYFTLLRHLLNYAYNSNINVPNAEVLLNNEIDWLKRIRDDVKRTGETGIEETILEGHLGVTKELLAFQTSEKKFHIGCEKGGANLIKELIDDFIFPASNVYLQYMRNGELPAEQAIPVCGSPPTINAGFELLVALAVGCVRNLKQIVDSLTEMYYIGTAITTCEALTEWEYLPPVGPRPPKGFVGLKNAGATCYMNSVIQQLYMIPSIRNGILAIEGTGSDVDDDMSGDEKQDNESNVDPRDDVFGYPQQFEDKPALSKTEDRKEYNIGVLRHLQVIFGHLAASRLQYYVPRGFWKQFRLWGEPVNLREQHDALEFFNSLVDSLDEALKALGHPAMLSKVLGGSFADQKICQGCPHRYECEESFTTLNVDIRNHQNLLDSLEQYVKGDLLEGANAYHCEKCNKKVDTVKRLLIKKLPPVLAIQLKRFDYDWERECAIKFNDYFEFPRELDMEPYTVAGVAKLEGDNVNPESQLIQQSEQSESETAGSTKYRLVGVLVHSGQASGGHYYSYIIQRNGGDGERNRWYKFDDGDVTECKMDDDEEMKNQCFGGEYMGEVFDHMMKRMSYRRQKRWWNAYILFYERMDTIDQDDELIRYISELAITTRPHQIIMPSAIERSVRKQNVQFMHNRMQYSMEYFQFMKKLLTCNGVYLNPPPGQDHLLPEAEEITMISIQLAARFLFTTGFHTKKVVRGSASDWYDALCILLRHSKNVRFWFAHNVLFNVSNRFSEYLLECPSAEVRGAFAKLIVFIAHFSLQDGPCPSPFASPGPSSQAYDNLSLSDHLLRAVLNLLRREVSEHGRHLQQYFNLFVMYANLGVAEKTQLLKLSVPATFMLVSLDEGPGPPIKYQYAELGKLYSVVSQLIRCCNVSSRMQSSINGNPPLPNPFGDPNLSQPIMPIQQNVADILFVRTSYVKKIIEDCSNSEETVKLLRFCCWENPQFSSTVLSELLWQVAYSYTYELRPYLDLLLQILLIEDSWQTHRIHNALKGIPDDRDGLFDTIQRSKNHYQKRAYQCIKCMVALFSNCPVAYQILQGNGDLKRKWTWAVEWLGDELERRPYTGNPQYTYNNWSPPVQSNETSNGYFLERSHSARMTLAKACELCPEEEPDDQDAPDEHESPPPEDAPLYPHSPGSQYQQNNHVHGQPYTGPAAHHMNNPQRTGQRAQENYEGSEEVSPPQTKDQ
Chain of USP7 (Q93009 whole entry, looked up): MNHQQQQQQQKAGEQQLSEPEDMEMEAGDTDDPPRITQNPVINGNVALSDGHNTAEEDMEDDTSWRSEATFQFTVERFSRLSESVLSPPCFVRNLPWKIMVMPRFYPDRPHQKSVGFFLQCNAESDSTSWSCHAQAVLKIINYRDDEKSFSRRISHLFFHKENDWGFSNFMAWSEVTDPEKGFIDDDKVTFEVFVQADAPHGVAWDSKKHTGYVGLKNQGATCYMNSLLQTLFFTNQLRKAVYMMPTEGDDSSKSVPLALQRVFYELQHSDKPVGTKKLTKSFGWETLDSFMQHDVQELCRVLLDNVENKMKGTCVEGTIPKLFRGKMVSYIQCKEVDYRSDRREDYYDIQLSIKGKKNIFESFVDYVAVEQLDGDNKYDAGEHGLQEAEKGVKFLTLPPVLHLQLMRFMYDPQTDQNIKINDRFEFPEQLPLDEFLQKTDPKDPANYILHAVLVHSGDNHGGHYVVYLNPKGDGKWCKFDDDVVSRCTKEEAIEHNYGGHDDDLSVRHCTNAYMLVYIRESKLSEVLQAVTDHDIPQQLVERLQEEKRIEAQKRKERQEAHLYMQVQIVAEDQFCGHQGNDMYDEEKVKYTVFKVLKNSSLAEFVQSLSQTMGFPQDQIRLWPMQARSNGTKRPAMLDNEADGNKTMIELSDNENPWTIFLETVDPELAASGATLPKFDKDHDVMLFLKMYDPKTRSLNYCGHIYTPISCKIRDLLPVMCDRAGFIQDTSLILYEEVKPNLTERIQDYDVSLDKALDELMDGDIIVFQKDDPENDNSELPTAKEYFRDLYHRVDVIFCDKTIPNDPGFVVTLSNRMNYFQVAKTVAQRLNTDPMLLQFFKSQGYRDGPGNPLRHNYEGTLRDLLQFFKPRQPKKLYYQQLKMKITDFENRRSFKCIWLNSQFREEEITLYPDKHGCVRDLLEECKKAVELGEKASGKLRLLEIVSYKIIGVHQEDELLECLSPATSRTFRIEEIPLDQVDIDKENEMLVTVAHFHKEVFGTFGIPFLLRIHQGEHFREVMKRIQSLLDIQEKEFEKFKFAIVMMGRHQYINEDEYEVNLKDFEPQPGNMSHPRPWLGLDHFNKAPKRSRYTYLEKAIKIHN
Chain of UniProt O00487 (O00487 whole entry): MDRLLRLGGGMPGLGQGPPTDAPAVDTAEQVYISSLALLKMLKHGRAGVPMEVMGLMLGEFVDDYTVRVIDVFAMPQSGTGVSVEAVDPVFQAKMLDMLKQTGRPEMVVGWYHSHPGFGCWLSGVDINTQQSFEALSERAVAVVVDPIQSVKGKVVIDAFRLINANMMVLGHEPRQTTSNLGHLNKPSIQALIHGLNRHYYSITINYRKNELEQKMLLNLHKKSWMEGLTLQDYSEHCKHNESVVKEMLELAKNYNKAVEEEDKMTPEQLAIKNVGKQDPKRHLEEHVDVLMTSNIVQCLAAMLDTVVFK

N#Cc1cnn(-c2ccccc2)c1NC(=O)CCl
inactive: [1] -0.0771 | [2] -0.0464 | [3] -0.263 | [4] -0.451 | [5] -0.203 | [6] 0.718 | [7] -0.45 | [8] -0.512 | [9] -0.317 | [10] -0.0605
